About 400 (5.1%) of roughly 7,900 compounds showed an effect of 50% or more. The list comes from a sample in which strong results are over-represented; it also holds similar structures and randomly drawn compounds.

The target of this test is Parkinson's disease protein 7 (PARK7/DJ1) (human, UniProt Q99497). Description: primary screen, percent inhibition; read as competition with a fluorescent probe by fluorescence polarization; higher = more effect of the substance. To be noted: 100 µM. The method in brief: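 Covalent fragments at 100 μM final were incubated 2 h with 0.2 μM PARK7, then 20 nM probe JYQ-107 added for a further 2 h. Fluorescence polarization read at 480/520 nm; relative FP loss versus reference controls gave remaining enzyme activity.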
Sequence of Parkinson's disease protein 7 (PARK7/DJ1) (Q99497 whole entry, looked up, the tested form may be a part): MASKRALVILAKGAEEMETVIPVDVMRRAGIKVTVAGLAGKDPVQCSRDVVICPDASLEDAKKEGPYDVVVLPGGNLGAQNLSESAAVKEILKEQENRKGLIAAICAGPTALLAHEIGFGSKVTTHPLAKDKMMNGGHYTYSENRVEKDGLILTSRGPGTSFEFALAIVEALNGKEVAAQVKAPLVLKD
For `COC(=O)c1cc(B2OC(C)(C)C(C)(C)O2)c(C)cn1`, the Inhibition % is listed as 4.59%.

With `Cc1cccc(-n2nnnc2SC2CC(C)OC2=O)c1` (stereo not drawn), the Inhibition % is reported as 3.51%.

For the compound `CCCC(=O)NC1CCCN(c2ccc(C#N)nc2)C1` (stereo not drawn), the Inhibition % is 5.26%.

For `Cc1ccc(C)c(C(=O)Cn2cnc(C#N)n2)c1`, the Inhibition % amounted to -2.83%.

For the compound `O=C(O)Cc1ccc(CS)cc1`, the Inhibition % is listed as 58.7%.

`OB(O)C1CCN(Cc2cc(-c3ccccn3)n[nH]2)C1` (stereo not drawn): the Inhibition % is reported as 29.8%.

In the case of `O=S(=O)(F)c1ccc2cn[nH]c2c1`, the Inhibition % worked out at 72.5%.

For the compound `CCC1(C)NC(=O)N(NC(=O)CCl)C1=O` (stereo not drawn), the Inhibition % is reported as 9.56%.

For the compound `CC(C)CNc1oc(Cc2ccccc2)nc1C#N`, the Inhibition % was 6.85%.

For the compound `C=CC(=O)N(C)CC(=O)Nc1cc(C)c(=O)n(C)c1`, the Inhibition % is recorded as 54.5%.

For `Cc1cc(C(=O)CCl)c(C)n1C1CC1`, the Inhibition % stood at 65%.

Take `Cc1cc(C(=O)CCl)c(C)[nH]1`: the Inhibition % stood at 98.2%.

As for `CNC(=O)Nc1ccc(S(=O)(=O)F)cc1`, the Inhibition % is on record as 22.2%.

In the case of `N#Cc1ccc(Cl)c(Cl)n1`, the Inhibition % stood at 5.12%.

As for `C=CC(=O)N1CCC(c2ccc(C)nc2)CC1`, the Inhibition % worked out at 4.08%.

In the case of `Cl.O=C(CCl)c1ccncc1`, the Inhibition % is listed as 95.3%.

Consider `COc1cc(OC)c(C(=O)CCl)c(OC)c1`, for which the Inhibition % is recorded as 5.2%.

Regarding `C=CC(=O)N1CCC(OC)C(C)C1` (stereo not drawn), the Inhibition % came to 4.37%.

Consider `O=C(CCl)NCc1cccs1`, for which the Inhibition % turned out to be 3.94%.

Regarding `O=C(CCl)Nc1cc(C2CC2)nn1-c1ccccc1`, the Inhibition % amounted to 18.1%.

With `O=C(CCl)NCCOc1ccc(Cl)cc1`, the Inhibition % turned out to be 20.3%.

As for `Cc1ccc(-n2cc(SC(=O)N(C)C)cn2)cc1`, the Inhibition % turned out to be 6.2%.

For `N#CC(=Cc1ccccc1)C(=O)N1CCC(C(N)=O)CC1`, the Inhibition % is reported as 9.67%.

As to `NC(=O)c1ccsc1NC(=O)CCCl`, the Inhibition % turned out to be 9.06%.

In the case of `Cl.O=C(CCl)N1CCN(c2cccc(Cl)c2)CC1`, the Inhibition % is recorded as 44.3%.

For `O=C(CCl)NC(=O)Nc1ccc(Br)cc1`, the Inhibition % is 23.3%.

`CCN(CC)CCn1c(S)nc2ccccc2c1=O`: the Inhibition % was determined as 4.52%.

Turning to `O=C(CCCl)Nc1ccccc1`, the Inhibition % was 3.48%.

Consider `O=C(Nc1cccc(S(=O)(=O)F)c1)C1CCCC1`, for which the Inhibition % is listed as 99.8%.

Turning to `Cl.O=C(CCl)c1c[nH]c2ncccc12`, the Inhibition % stood at 10.6%.

As for `C=CC(=O)Nc1ccc2c(c1)CCC2`, the Inhibition % was found to be 7.23%.

With `NS(=O)(=O)c1cccc(S(=O)(=O)F)c1`, the Inhibition % is 94.3%.

For `Cc1ccc([N+](=O)[O-])cc1NC(=O)CCl`, the Inhibition % is listed as 18.4%.

As for `C=CC(=O)N1CCc2cc(F)ccc2C1`, the Inhibition % turned out to be 10.6%.

On to `COc1cc(OC(F)F)ccc1B1OC(C)(C)C(C)(C)O1`, for which the Inhibition % came out at -1.65%.

As to `Cc1ccc(C)c(Cn2cnc(C#N)n2)c1`, the Inhibition % is on record as 2.61%.

In the case of `O=C(C=Cc1ccccc1)c1ccc(S(=O)(=O)F)cc1`, the Inhibition % is 10.9%.

As to `N#Cc1nc(N2CC(CF)C2)ccc1Cl`, the Inhibition % was 3.54%.

Turning to `CCOc1cc(S(=O)(=O)n2ccc(C)n2)ccc1Cl`, the Inhibition % is given as 2.71%.

Turning to `O=C(CCl)c1ccc(O)c(O)c1`, the Inhibition % stood at 75.1%.

Turning to `CC1CC1C(=O)N1CCCCC1CCS(=O)(=O)F` (stereo not drawn), the Inhibition % turned out to be 57.7%.

Consider `C=CC(=O)NCCCc1cnn(C)n1`, for which the Inhibition % is reported as 5.99%.

Turning to `COc1ccc(C(=O)NNC(=O)CCl)cc1`, the Inhibition % is reported as -3.11%.

With `C=CC(=O)NC1CC(NC(=O)C2CCC2)C1` (stereo not drawn), the Inhibition % is recorded as 7.98%.

Turning to `O=C(CCl)NN(c1ccccc1)c1ccccc1`, the Inhibition % amounted to 10.3%.

For the compound `CCN(C(=O)Cn1c(S)nc2ccccc2c1=O)C1CC1`, the Inhibition % came to 0.694%.

Take `C=CC(=O)NC1CCCc2c1cnn2CC` (stereo not drawn): the Inhibition % came out at 8.99%.

With `C=CC(=O)N1CCOCC1CC` (stereo not drawn), the Inhibition % amounted to 7.47%.

In the case of `O=C(CCl)Nc1ccc2c(c1)OCCO2`, the Inhibition % turned out to be 55%.

Consider `Cc1ccccc1OCC1CO1` (stereo not drawn), for which the Inhibition % amounted to 13.4%.

On to `O=C1OCCC1N1CCN(C(=O)c2cccc(F)c2)CC1` (stereo not drawn), for which the Inhibition % came to 8.98%.

Consider `N#Cc1ccccc1OS(=O)(=O)c1nccs1`, for which the Inhibition % turned out to be 25.6%.

`CC(=O)Nc1ccc(OC(=O)N2CCCC2)cc1`: the Inhibition % was 8.48%.

On to `CN(C(=O)c1cc(C(N)=O)cs1)C1CC(C)(C)OC1=O` (stereo not drawn), for which the Inhibition % is 7.6%.

As to `Cc1ccc(NC(=O)CCl)cc1I`, the Inhibition % amounted to 81.5%.

For `C=CC(=O)NCC(=O)NC1(C)CCCCC1`, the Inhibition % is 13.6%.

Take `CN(Cc1ccco1)c1ccc(C#N)nc1`: the Inhibition % is on record as 25.1%.

Regarding `O=C(CCl)Nc1cccc(I)c1`, the Inhibition % was found to be 41%.

As for `C=CC(=O)NC1CCN(c2cnn(C)c2)C1` (stereo not drawn), the Inhibition % was determined as 33.9%.

`CN(C(=O)CCl)C1CCS(=O)(=O)C1` (stereo not drawn): the Inhibition % is reported as 8.14%.

Regarding `C=CC(=O)NCC1CCCc2sc(C)nc21` (stereo not drawn), the Inhibition % is 5.16%.

With `Cc1cccc(OCCNC(=O)CCl)c1`, the Inhibition % is given as 12.5%.

As for `O=C(CCl)Nc1cccc(NC(=O)c2ccccc2)c1`, the Inhibition % came to 7.84%.

The values above are taken from paper PMC9574860, “Chemical Toolkit for PARK7: Potent, Selective, and High-Throughput” (Journal of Medicinal Chemistry, 2022).
